# Bioassay records as filed in PubChem.
# Cycloheximide cs: Cycloheximide Counterscreen for Small Molecule Inhibitors of Shiga Toxin. cell reporter, cycloheximide protein synthesis inhibition counterscreen. AID 2314, 2010. 300,000 compounds, 12% hits. max response, %; in the data active = max response mostly above about 13%, no sharp cut-off; inactive = mostly below about 14%; note: read at 38.3 µM for the half of the compounds with a filed dose; 0% is about no effect
# Sm TGR block: qHTS Assay for the Inhibitors of Schistosoma Mansoni Peroxiredoxins; Schistosoma mansoni thioredoxin glutathione reductase (TGR), Q962Y6; purified TGR, DTNB reduction, TNB absorbance 405 nm; Potency, µM (top dose mostly 114 µM), inactives show at the highest dose activity change, negative = inhibition, hits mostly inhibitors; 360,000 compounds, 3% hits; active = well fitted inhibition curve with a large enough effect; inconclusive = small, poorly fitted or top-dose-only effect; inactive = no such curve, though single readings can be large or run the other way; note: potency is the fitted concentration of half-maximal effect; % is set by controls: 0 for no effect and ±100 for the full control effect; nearly all actives have a fitted effect of over 60% in size
#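 First, TGR (20 nM dispensed) and NADPH were mixed with compound. Second, a 15 min room-temperature incubation followed. Third, further NADPH and then DTNB were added to start the reaction. Finally, TNB absorbance was monitored kinetically.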
# Shiga toxin inh: A qHTS for Small Molecule Inhibitors of Shiga Toxin; Vero cells, Shiga toxin protein synthesis inhibition reporter; inhibition, % at 38.7 µM; 290,000 compounds, 9.2% hits; in the data active = inhibition mostly above about 28%, no sharp cut-off; inactive = mostly below about 43%; note: 0% is about no effect
# FMDV antiviral: High Throughput Screening for Foot and Mouth Disease Virus Antivirals; FMDV antiviral cell-based qHTS; Potency, µM (series often up to 57.9 µM), inactives show at the highest dose activity change, negative = inhibition, usual class: inhibitors; 410,000 compounds, 1.2% hits; calls by dose curve; tested in HEK293T cells; note: read-out not given here; potency is the fitted concentration of half-maximal effect; % is set by controls: 0 for no effect and ±100 for the full control effect; nearly all actives have a fitted effect of over 45% in size
# * hit, by the source's call; ? = inconclusive; . = not tested or not shown. In the library only some 12% were active in any assay of this set; here they are far more common.
SMILES,Cycloheximide cs,Sm TGR block,Shiga toxin inh,FMDV antiviral
CCCOc1ccc(/C=C/C(=O)Nc2ccc([N+](=O)[O-])cc2)cc1,-3,-25%,-15,5.6µM*
COc1cc(NC(=O)CSc2ccc(-c3ccco3)nn2)cc(OC)c1,-1,32µM*,-15,?
O=C(CCCc1ccccc1)NCCC1=CCCCC1,27*,.,20,72%
COc1cccc(NC(=O)/C=C/c2ccccc2[N+](=O)[O-])c1,61*,2%,74*,26%
O=c1c2ccccc2nc2ccc(N3CCOCC3)nn12,28*,5%,52*,61%
O=C(Nc1ccc(F)cc1)c1ccc2ncsc2c1,59*,10%,91*,62%
Cc1nc2c(c(C)c1CCC(=O)NCc1ccccc1)c(=O)n(C)c(=O)n2C,.,-2%,.,1%
COc1cc(NC(=S)N2c3ccccc3CC2C)cc(OC)c1 (stereo not given),-2,-15%,4,-23%
CC1(C)CC(=O)C2=C(C1)c1c(ccc3ccccc13)NC2c1ccc(C(=O)O)cc1 (stereo not given),14,-18%,22,-13%
CC(=O)N1CCc2c(sc(NC(=O)C3COc4ccccc4O3)c2C(N)=O)C1 (stereo not given),31*,-35%,23,8%
COc1ccc(NC(=S)NC(=O)c2ccc(Br)o2)cc1,67*,8.9µM*,96*,120%
COc1ccc(NC(=O)n2ncc3c(C)cccc32)cc1OC,36*,-5%,63*,66%
O=C(NCCN1CCOCC1)c1cc(-c2ccccc2Cl)on1,13,8%,23,25%
Cc1cc(C)c(NC(=O)CSc2ccc(-c3sc(-c4ccccc4)nc3C)nn2)c(C)c1,.,14%,.,-1%
Cc1ccc(C(=O)NC(=S)Nc2ccc(CN3CCOCC3)cc2)cc1,10,?,15,0%
O=C1NC(=O)N(c2cccc(Cl)c2)C(=O)/C1=C\c1ccc(Sc2nc3ccccc3[nH]2)o1,-4,7.1µM*,-12,-18%
CC(C)(Oc1ccc(Cl)cc1)C(=O)NNC(=O)c1ccc(Br)o1,15*,-18%,2,1%
COc1cccc(Cn2c(=O)n(CCc3ccccc3)c(=O)c3c2c2cc(OC)ccc2n3C)c1,.,2%,.,-8%
O=C(Nc1ccc(CN2CCOCC2)cc1)c1cc2ccccc2o1,34*,0%,64*,.
COc1ccc(N(C(=O)c2ccc(OC)c(OC)c2)S(=O)(=O)c2ccc(Cl)cc2)cc1,.,-11%,.,-16%
CCOC(=O)CNC(=O)CSc1nc(-c2ccc(C)cc2)ns1,24,-9%,48*,17%
CC1=C(/C=C/C(C)=C/C=C/C(C)=C/C(=O)O)C(C)(C)CCC1O (stereo not given),.,.,.,-22%
Cc1ccccc1-c1nnc(CN2CCN(c3cccc(C)c3C)CC2)o1,.,3%,.,2%
COc1cccc(NC(=O)COc2ccc3c(c2)CCC3)c1,23*,3%,38*,42%
COc1cccc(-c2noc(C(C)n3nc(C)c([N+](=O)[O-])c3C)n2)c1 (stereo not given),18*,-21%,9,13%
SMILES,Cycloheximide cs,Sm TGR block,Shiga toxin inh,FMDV antiviral
Cc1cc(C)cc(NC(=O)Cn2c(=O)n(Cc3ccco3)c(=O)c3oc4ccccc4c32)c1,.,2%,.,-12%
CN(c1ccc(C(=O)Nc2ccc(CC#N)cc2)cc1)S(C)(=O)=O,19,13%,58*,17%
Cc1noc(C)c1CSCC(=O)Nc1nc(-c2ccc(F)c(F)c2)cs1,.,7%,.,18µM*
CCn1c(SCC(=O)Nc2nc(-c3ccc(C)cc3)cs2)nnc1-c1ccccc1O,0,-2%,-3,16µM*
Cc1cc(=O)oc2cc(OC(C)C(=O)N3CCCc4ccccc43)ccc12 (stereo not given),24*,-16%,60,-30%
c1cc(-c2n[nH]c(-c3ccncc3)n2)ccn1,.,.,.,-7%
Cc1c(C(=O)NCC2CCCO2)sc2nc(-c3ccc(F)cc3)cn12 (stereo not given),32*,1%,32,?
COc1ccc(-c2nnc3n2N=C(c2ccc(OC)c(OC)c2)CS3)c(OC)c1,0,.,15,.
CCOC(=O)N1CCN(C(=O)c2ccc3c(c2)N(Cc2ccccc2F)C(=O)c2ccccc2S3=O)CC1 (stereo not given),.,6%,.,-9%
CC(=O)NC(c1ccc(Cl)cc1)c1ccc2cccnc2c1O (stereo not given),.,.,.,-8%
Cc1cc2c(cc1C)NC(CC(=O)Nc1cccc(C)c1C)C(=O)N2 (stereo not given),.,7%,.,-7%
Cc1ccc(-c2nc3cnccn3c2Nc2ccc3c(c2)OCCO3)o1,34*,?,22*,1%
Cc1ccccc1C(=O)Nc1nnc2n1CCS2,.,-1%,.,74%
CCC(C)NC(=O)Nc1ccc(F)c(Cl)c1 (stereo not given),23*,0%,34,44%
COc1cc(CN(C(=O)COc2ccccc2)c2ccccn2)cc(OC)c1OC,.,-1%,.,-4%
CC(C)(C)NNC(=S)Nc1ccc(S(=O)(=O)N2CCOCC2)cc1,-2,?,8,-5%
CCCC(O)c1nc2ccccc2n1CCCCOc1ccc(OC)cc1 (stereo not given),.,-3%,.,?
CC1C(=O)N(Cc2cn(CCC3OCCCO3)nn2)CCS(=O)(=O)N1Cc1ccc(-c2ccccc2)cc1 (stereo not given),.,.,.,-3%
O=C(Cn1nc2ccccc2n1)N1CCOc2ccc(CN3CCc4sccc4C3)cc2C1,.,.,.,-3%
CCC(=O)N1CCc2cc(S(=O)(=O)Nc3cc(C)ccc3OC)ccc21,.,-2%,.,35%
CNc1oc(Cc2ccccc2)nc1S(=O)(=O)c1ccc(Cl)cc1,-4,13µM*,-2,.
CCOc1cnc(-c2ccc(Cl)cc2)o1,39*,-27%,86*,40%
O=C1c2ccccc2NC2(CCCC2)N1O,16*,-12%,53*,-25%
CC(=O)NNc1nc(-c2ccc(NC(C)=O)cc2)cs1,3,40µM*,11,-16%
Cc1cc(O)c(NC(=O)c2ccc(Br)o2)cc1C,46*,-11%,66*,59%
SMILES,Cycloheximide cs,Sm TGR block,Shiga toxin inh,FMDV antiviral
C/C=C/C=C\C(=O)Nc1cccc(C2=NOC3(C2)C[C@H](C(N)=O)N(C(=O)/C=C/C)C3)c1 (stereo not given in full),-5,2.8µM*,-4,-3%
Cc1cc(O)c(C(=O)/C=C/c2cccc([N+](=O)[O-])c2)c(=O)o1,1,0%,-13,18µM*
Cn1ncc(Cl)c1C(=O)Nc1cccnc1,-4,1%,-4,-5%
COc1ccc(OC)c(-c2cc(Cl)c3c(c2)CC(CNC(=O)[C@@H]2CCCN2C(C)=O)O3)c1 (stereo not given in full),.,.,.,-3%
Cc1noc(C)c1COC(=O)c1ccc(-c2nc3ccccc3s2)s1,18*,-16%,73*,-7%
COc1ccc(OC)c(/C=C/C(=O)Nc2ccc(C(=O)OCCC(C)C)cc2)c1,.,0%,.,-11%
CC(=O)OC(C)(C)/C=C/C(=O)C(C)(O)C1C(O)CC2(C)C3CC=C4C(CC(O)C(=O)C4(C)C)C3(C)C(=O)CC12C (stereo not given),.,.,.,32µM*
CCc1nn2c(=O)cc(COC(=O)c3cccc(NC(=O)c4ccccc4C)c3)nc2s1,.,10%,.,-2%
CCOC(=O)CC1COCCN1C(=O)c1cc(COc2ccccc2SC)on1 (stereo not given),.,.,.,41%
Cc1cc(C)c(NC(=O)C2CCCCN2C)c(C)c1 (stereo not given),5,-5%,-12,-16%
COc1ccccc1N1C(=O)NC(=O)/C(=C/c2ccc([N+](=O)[O-])s2)C1=O,-1,5.6µM*,17,?
CC(=O)O[C@]1(C)CC[C@]23CC1C(C)(C)C2CC[C@@H]3C (stereo not given in full),.,.,.,-5%
COc1ccc(CCNC(=O)CCCn2c(=O)c3ccccc3n(CC(=O)Nc3cccc(C)c3)c2=O)cc1OC,.,-1%,.,-13%
Cc1cccc(N2CCN(C(=O)c3cccn3-c3nnc(N4CCCCC4)s3)CC2)c1C,.,-1%,.,?
CC1=CCC(COC(=O)Nc2ccccc2)CC1 (stereo not given),51*,22%,82*,20%
